Compounds without any hit were thinned out: in the full panel of roughly 83,000, 20% have a hit.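 Activity criterion: percent growth below 10, measured after cells in 96-well plates were exposed to a single compound concentration for 48 hours.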 The source made the active and inactive calls.
Tested on: HL-60(TB) leukemia
Experiment: NCI-60 one-dose screen, 48 h (100 = growth as untreated, 0 = no growth, -100 = all killed)
Settings: 10 µM unless noted

SMILES	growth
CCCCn1cnc2c(SCc3ccc([N+](=O)[O-])cc3)nc(N)nc21	-42.6% (active)
O=C1C(Cl)=C(SC2=NCCN2)C(=O)c2ccccc21	81.4% (inactive)
C#Cc1ccc(-n2c(/C=C/c3cc(OC)c(OC)c(OC)c3)nc3ncccc3c2=O)cc1	26.5% (inactive)
O=C1CSC(=S)N1/N=C/c1ccc(Cl)s1	91% (inactive)
O=C(O)c1cccc(N/C=C/C(=O)c2cc3cc(Br)ccc3oc2=O)c1	99.8% (inactive)
O=C1Nc2ccccc2/C1=C/c1nc2ccccc2c(=O)[nH]1	102% (inactive)
COc1cc(NC(=O)SC2=NCCS2)cc(OC)c1	90.5% (inactive)
[O-]c1c[n+](-c2ccc(Cl)cc2)no1	89.4% (inactive)
CC/C=C\C/C=C\C[C@H](O)C/C=C1/C(=O)C=C[C@H]1C/C=C\CCC(=O)OC	1.46% [8.25 µM] (active)
O=C(N=Nc1c(O)[nH]c2ccccc12)Nc1ccc(Cl)cc1	38.9% (inactive)
O=C(Nc1cccc(Br)c1)Oc1cccc2cccnc12	4% [100 µM] (active)
CC(CN1CCN(CC(C)Nc2ccnc3cc(Cl)ccc23)CC1)Nc1ccnc2cc(Cl)ccc12 (stereo unspecified)	19.8% (inactive)
Cc1cc(O)cc(O)c1N=NC1=NCCS1	105% (inactive)
Cc1nc2cc(-c3nn(C(C)C)c4ncnc(N)c34)ccc2o1	5.12% (active)
Clc1cc(Br)ccc1-c1ccc(CNCC2CCNCC2)o1	67.7% (inactive)
Cn1cc(-c2ccc3c(c2)ncn3-c2ccc(CC(=O)Nc3cc(C(C)(C)C)on3)cc2)cn1	67.4% (inactive)

From PubChem BioAssay (NCI)
